High-throughput results deposited in PubChem BioAssay by National Center for Advancing Translational Sciences (NCATS).
The list is not random: actives were taken first. Their share in the collection is about 11%.
HEK cytotox = Cytotoxic Profiling in HEK 293 Cell Line of Diverse Libraries Using Quantitative High-Throughput Screening | HEK 293 viability, ATP luminescence (CellTiter-Glo), 48-72 h | Potency, µM (titrated, usually from 115 µM), without a hit: top-dose activity change, negative = cytotoxicity, most hits filed as inhibitors | 94,000 tested, 6.6% active | AID 1345083, 2018; note: % is set by controls: 0 for no effect and ±100 for the full control effect; nearly all actives have a fitted effect of over 60% in size
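qHTS cytotoxicity; HEK 293, 250 cells/well; compound pinned; 48 or 72 hr, 37 degree Celsius, 5% CO2, 95% humidity; CellTiter-Glo, 10 min RT; luminescence (ATP).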
Luciferase inh = Firefly luciferase inhibition profiling of diverse chemical library using quantitative high-throughput screening; Potency, µM (doses to about 115 µM), actives largely listed as inhibitors; Luciferin 4-monooxygenase (Photinus pyralis), P08659; purified P. pyralis luciferase, luminescence, biochemical; 76,000 tested, 2.5% active; AID 1347043, 2019; note: % is set by controls: 0 for no effect and ±100 for the full control effect; nearly all actives have a fitted effect of over 65% in size
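Purified P. pyralis luciferase (10nM final) in 50mM Tris acetate pH 7.5, 10mM Mg acetate, 0.01% Tween-20, 0.05% BSA with 10uM D-luciferin and 10uM ATP. Compounds titrated qHTS. Luminescence imaged on CCD.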
3T3 cytotox = Cytotoxic Profiling in NIH 3T3 Cell Line of Diverse Libraries Using Quantitative High-Throughput Screening; NIH 3T3 viability, CellTiter-Glo ATP luminescence, 48-72 h; Potency, µM (titrated, usually from 96.7 µM), inactives show at the top dose activity change, negative = cytotoxicity, most hits filed as inhibitors; 94,000 tested, 4.3% active; AID 1345082, 2018; note: % is set by controls: 0 for no effect and ±100 for the full control effect; nearly all actives have a fitted effect of over 55% in size
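NIH 3T3 cells at 400 cells/well received 23 nL of compound by pintool and were incubated 48 or 72 h at 37 °C. Viability was read as ATP-coupled CellTiter-Glo luminescence.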
hNpr1 antagonist = Natriuretic polypeptide receptor (hNpr1) antagonism - Primary qHTS; HEK293 hNpr1 GloSensor cGMP, ANP-stimulated luminescence; 76,000 tested, 1.6% active; Atrial natriuretic peptide receptor 1 (Homo sapiens), P16066; Potency, µM (titrated, usually from 46.3 µM), inactives show at the top dose activity change, negative = inhibition, hits mostly inhibitors; AID 1347048, 2019; calls by dose curve; note: % is set by controls: 0 for no effect and ±100 for the full control effect; nearly all actives have a fitted effect of over 60% in size
Target sequence (P16066 whole entry, looked up): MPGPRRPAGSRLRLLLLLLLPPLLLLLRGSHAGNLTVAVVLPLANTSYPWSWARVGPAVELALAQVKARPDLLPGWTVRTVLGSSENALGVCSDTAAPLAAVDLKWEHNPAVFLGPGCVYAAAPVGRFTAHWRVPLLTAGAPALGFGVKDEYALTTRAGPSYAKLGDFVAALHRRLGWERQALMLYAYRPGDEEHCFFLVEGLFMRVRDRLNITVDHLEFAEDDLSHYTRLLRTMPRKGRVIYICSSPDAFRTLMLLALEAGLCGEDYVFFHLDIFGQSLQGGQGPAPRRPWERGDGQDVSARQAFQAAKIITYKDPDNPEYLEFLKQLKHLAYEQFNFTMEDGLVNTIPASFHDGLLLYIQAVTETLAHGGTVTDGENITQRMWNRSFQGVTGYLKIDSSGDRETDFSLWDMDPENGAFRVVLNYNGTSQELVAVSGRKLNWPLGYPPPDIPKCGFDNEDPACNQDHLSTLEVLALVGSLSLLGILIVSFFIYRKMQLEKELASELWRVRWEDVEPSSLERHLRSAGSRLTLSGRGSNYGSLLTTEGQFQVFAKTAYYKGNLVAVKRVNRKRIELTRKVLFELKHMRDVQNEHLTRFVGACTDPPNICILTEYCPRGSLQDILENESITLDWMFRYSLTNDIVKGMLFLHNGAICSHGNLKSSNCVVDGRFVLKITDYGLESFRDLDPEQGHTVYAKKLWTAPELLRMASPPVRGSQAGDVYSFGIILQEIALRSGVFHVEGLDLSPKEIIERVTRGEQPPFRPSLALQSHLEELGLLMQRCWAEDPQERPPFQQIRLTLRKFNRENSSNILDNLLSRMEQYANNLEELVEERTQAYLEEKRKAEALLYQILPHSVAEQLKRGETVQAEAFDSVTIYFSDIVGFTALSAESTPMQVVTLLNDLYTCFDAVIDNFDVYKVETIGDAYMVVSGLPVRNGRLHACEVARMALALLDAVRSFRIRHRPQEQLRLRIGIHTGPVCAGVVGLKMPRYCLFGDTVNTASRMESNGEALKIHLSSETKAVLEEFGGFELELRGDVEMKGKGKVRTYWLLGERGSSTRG
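Compound pre-incubated 30 min at room temperature on GloSensor-loaded HEK293 cells stably carrying hNpr1 and the pGS-40F cGMP biosensor. Stimulation uses hNppA at 0.1 nM final; luminescence is taken at baseline and 20 min post-agonist.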
NPR1 antag cnf = Natriuretic polypeptide receptor (hNpr1) antagonism - Confirmation; shares compounds with hNpr1 antagonist; AID 1347044, 2019; Potency, µM (highest dose often 57.6 µM), for inactives: at the top dose activity change, negative = inhibition, hits mostly inhibitors; 1,400 tested, 76% active; HEK293 hNpr1 cGMP GloSensor luminescence, ANP-stimulated; calls by dose curve; note: nearly all actives have a fitted effect of over 70% in size
NPR2 antag = Natriuretic polypeptide receptor (hNpr2) antagonism - Subtype selectivity assay. 1,400 tested, 67% active. HEK293 hNpr2 GloSensor cGMP luminescence, CNP-stimulated. AID 1347046, 2019. Potency, µM (titrated, usually from 57.6 µM), for inactives: top-dose activity change, negative = inhibition, hits mostly inhibitors. shares compounds with hNpr1 antagonist; calls by dose curve; note: nearly all actives have a fitted effect of over 70% in size
FLuc counter = Natriuretic polypeptide receptor (hNpr1) antagonism - Confirmation firefly luciferase (FLuc) inhibition counterscreen; shares compounds with hNpr1 antagonist; purified FLuc enzyme, luminescence, Km substrate; Potency, µM (highest dose often 57.6 µM), for the others: top-dose activity change, negative = inhibition, usual class: inhibitors; 1,400 tested, 0.7% active; note: 0% is about no effect
GloSensor ctrl = Natriuretic polypeptide receptor (hNpr1) antagonism - Counterscreen GloSensor control cell line; shares compounds with hNpr1 antagonist; 1,400 tested, 69% active; HEK293 GloSensor cGMP, SNP-stimulated, luminescence; Potency, µM (doses to about 57.6 µM), for inactives: at the highest dose activity change, negative = inhibition, actives largely listed as inhibitors; calls by dose curve; note: % is set by controls: 0 for no effect and ±100 for the full control effect; nearly all actives have a fitted effect of over 70% in size
Numbers without * were called inactive; [ ] = another dose, or the depositor's remark. Unless noted, calls come from the whole dose curve; as a rule, active = well fitted curve in the direction sought with a large enough effect; inconclusive = small, poorly fitted or top-dose-only effect, or another doubt; inactive = no such curve, though single readings can be large; an effect the other way counts as inactive or inconclusive. Potency is the fitted concentration of half-maximal effect.

Results for COc1ccc(S(=O)(=O)NC[C@H]2Cn3c(-c4ccc(F)cc4)cnc3CO2)cc1 ?
HEK cytotox: inconclusive; Luciferase inh: inactive; 3T3 cytotox: inconclusive; hNpr1 antagonist: -28.0%[70.6 µM]

Results for O=C(NCc1cccc(F)c1)C1CCCN(c2nc3ncccc3o2)C1 (stereo not given) ?
HEK cytotox: -3.0%[172 µM]; Luciferase inh: inactive; 3T3 cytotox: inconclusive; hNpr1 antagonist: 0.0%[70.6 µM]

How did O=C(c1ccc2c(c1)OCO2)N1CCC(Cc2nc(-c3ccc(F)cc3)no2)CC1 do in these assays?
HEK cytotox: inconclusive; Luciferase inh: inactive; 3T3 cytotox: inconclusive; hNpr1 antagonist: 2.51µM*; NPR1 antag cnf: 2.43µM*; NPR2 antag: 2.17µM*; FLuc counter: -6.9%; GloSensor ctrl: 1.72µM*

How did O=C(CN1CCCc2nc(-c3ccncc3)ncc2C1=O)N1CCc2ccccc2C1 do in these assays?
HEK cytotox: 35.5µM*; Luciferase inh: inactive; 3T3 cytotox: inconclusive; hNpr1 antagonist: 8.91µM*; NPR1 antag cnf: 12.2µM*; NPR2 antag: 15.3µM*; FLuc counter: 2.4%; GloSensor ctrl: 15.3µM*

What do the screens show for `Cc1ccc(C(=O)N2CCC3(CC2)CC(N(Cc2ccccc2)C2CC2)CCO3)cc1F` (stereo not given)?
HEK cytotox: 44.7µM*; Luciferase inh: inactive; 3T3 cytotox: inconclusive; hNpr1 antagonist: 11.2µM*; NPR1 antag cnf: 24.3µM*; NPR2 antag: inconclusive; FLuc counter: -3.0%; GloSensor ctrl: 27.3µM*

How did CC(C)Cc1cn(CC2CCCN(C(=O)c3n[nH]c4c3CCCC4)C2)nn1 (stereo not given) do in these assays?
HEK cytotox: inconclusive; Luciferase inh: inactive; 3T3 cytotox: inconclusive; hNpr1 antagonist: 14.1µM*; NPR1 antag cnf: 19.3µM*; NPR2 antag: 17.2µM*; FLuc counter: inconclusive; GloSensor ctrl: 15.3µM*

Results for O=C(Nc1ccc(Cl)cc1)c1nc2c(o1)CCN(Cc1ccc3c(c1)CCO3)CC2 ?
HEK cytotox: inconclusive; Luciferase inh: inactive; 3T3 cytotox: inconclusive; hNpr1 antagonist: 5.01µM*; NPR1 antag cnf: 6.27µM*; NPR2 antag: 11.1µM*; FLuc counter: 1.6%[86.2 µM]; GloSensor ctrl: 8.86µM*

What do the screens show for `COc1ccc(C(=O)N2CCCn3nc(C)c(-c4ccccc4-c4ccccc4)c32)cn1`?
HEK cytotox: inconclusive; Luciferase inh: inactive; 3T3 cytotox: inconclusive; hNpr1 antagonist: -18.1%[70.6 µM]

How did COc1ccc(-c2noc(CC3CCN(C(=O)CCc4cccc(OC)c4)CC3)n2)cc1 do in these assays?
HEK cytotox: inconclusive; Luciferase inh: inactive; 3T3 cytotox: inconclusive; hNpr1 antagonist: 12.6µM*; NPR1 antag cnf: 21.7µM*; NPR2 antag: 21.7µM*; FLuc counter: 0.5%; GloSensor ctrl: 17.2µM*

How did Cc1nnc(-c2cc(-c3cccc(F)c3)ccn2)n1C1CCCCC1 do in these assays?
HEK cytotox: inconclusive; Luciferase inh: inactive; 3T3 cytotox: inconclusive; hNpr1 antagonist: -7.5%[70.6 µM]
